Experimental data reported in PubChem BioAssay AID1159580 (chemical genetic matrix, 2015).
“And” between values parts separate entries of the source, which are not always exact repeats. Equal values may be shown once. In all, about 5,500 compounds went through this assay and about 2,000 (36%) were called active. Another 18% or so got no clear call; they are omitted. Cut-off read from the data, not from the text of the source: active = normalized growth mostly below about 0.91 (no sharp cut-off); inconclusive = no clear call, values can overlap the other calls; inactive = mostly above about 0.92. The list shows a part of the results.

Experiment: chemical genetic growth profiling, strain panel (AID 1159580);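 note: tested at 20 µM; growth read once vehicle control cultures reached saturation at 30 °C; 1 = growth at the plate median or of vehicle wells; lower values mean less growth of the strain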
Details: S. cerevisiae deletion strains, growth OD

Measured: normalized growth

c1ccc([C@H]2CN3CCSC3=N2)cc1
inactive: locus YAL013W, strain DEP1, stronger effect = lower value 1.01 | locus YAL021C, strain ccr4, stronger effect = lower value 1.01 | locus YAL026C, strain drs2, stronger effect = lower value 1.01 | locus YAL030W, strain snc1, stronger effect = lower value 1.01 | locus YBL061C, strain skt5, stronger effect = lower value 1.01 | locus YBR009C, strain hhf1, stronger effect = lower value 1.01 | locus YBR021W, strain FUR4, stronger effect = lower value 0.956 | locus YBR023C, strain chs3, stronger effect = lower value 1.01 | locus YBR171W, strain sec66, stronger effect = lower value 1.02 | locus YBR229C, strain ROT2, stronger effect = lower value 1.01 | locus YBR231C, strain swc5, stronger effect = lower value 1 | locus YBR279W, strain paf1, stronger effect = lower value 1.02 | locus YCL011C, strain gbp2, stronger effect = lower value 1.01 | locus YCL016C, strain dcc1, stronger effect = lower value 1.01 | locus YCL029C, strain bik1, stronger effect = lower value 1.01 | locus YCL061C, strain MRC1, stronger effect = lower value 0.996 | locus YCL069W, strain vba3, stronger effect = lower value 1 | locus YCR088W, strain abp1, stronger effect = lower value 1 | locus YDL005C, strain med2, stronger effect = lower value 0.976 | locus YDL035C, strain GPR1, stronger effect = lower value 1.01 | locus YDL040C, strain nat1, stronger effect = lower value 1.01 | locus YDL074C, strain BRE1, stronger effect = lower value 1 | locus YDL101C, strain DUN1, stronger effect = lower value 1 | locus YDL134C, strain PPH21, stronger effect = lower value 1.01 | locus YDL185W, strain tfp1, stronger effect = lower value 1.02 | locus YDL192W, strain arf1, stronger effect = lower value 1 | locus YDR001C, strain nth1, stronger effect = lower value 0.995 | locus YDR069C, strain doa4, stronger effect = lower value 0.996 | locus YDR101C, strain arx1, stronger effect = lower value 1 | locus YDR137W, strain rgp1, stronger effect = lower value 1.04 | locus YDR150W, strain NUM1, stronger effect = lower value 1.01 | locus YDR159W, strain sac3, stronger effect = lower value 0.944 | locus YDR162C, strain NBP2, stronger effect = lower value 0.999 | locus YDR195W, strain ref2 1 | locus YDR297W, strain sur2, stronger effect = lower value 1.01 | locus YDR318W, strain mcm21, stronger effect = lower value 0.993 | locus YDR334W, strain swr1, stronger effect = lower value 0.984 | locus YDR335W, strain msn5, stronger effect = lower value 0.987 | locus YDR388W, stronger effect = lower value 1.01 | locus YDR392W, strain spt3, stronger effect = lower value 1.01 | locus YDR502C, strain sam2, stronger effect = lower value 0.993 | locus YEL003W, strain gim4, stronger effect = lower value 1.01 | locus YEL037C, strain rad23, stronger effect = lower value 1 | locus YEL061C, strain CIN8 (second series), stronger effect = lower value 0.996 | locus YEL061C, strain CIN8, stronger effect = lower value 1 | locus YER015W, strain faa2, stronger effect = lower value 1.01 | locus YER016W, strain bim1, stronger effect = lower value 1.01 | locus YER110C, stronger effect = lower value 1.02 | locus YER111C, strain swi4, stronger effect = lower value 1.01 | locus YER155C, strain BEM2 (second series), stronger effect = lower value 1.01 | locus YER155C, strain BEM2, stronger effect = lower value 0.999 | locus YER167W, strain BCK2, stronger effect = lower value 1.01 | locus YFR010W, strain ubp6, stronger effect = lower value 0.981 | locus YGL078C, strain dbp3, stronger effect = lower value 1 | locus YGL086W, strain mad1, stronger effect = lower value 1.01 | locus YGL167C, strain pmr1, stronger effect = lower value 1 | locus YGL173C, strain kem1, stronger effect = lower value 1.01 | locus YGL227W, strain vid30, stronger effect = lower value 1.02 | locus YGL240W, strain doc1, stronger effect = lower value 1 | locus YGL248W, strain PDE1, stronger effect = lower value 1 | locus YGL253W, strain hxk2, stronger effect = lower value 1.01 | locus YGR078C, strain PAC10, stronger effect = lower value 1 | locus YGR135W, strain pre9, stronger effect = lower value 0.988 | locus YGR229C, strain SMI1, stronger effect = lower value 0.994 | locus YGR252W, strain gcn5, stronger effect = lower value 1.02 | locus YHR013C, strain ard1, stronger effect = lower value 1.02 | locus YHR027C, strain rpn1, stronger effect = lower value 1.01 | locus YHR030C, strain SLT2, stronger effect = lower value 1.01 | locus YHR079C, strain IRE1 (second series), stronger effect = lower value 1 | locus YHR079C, strain IRE1, stronger effect = lower value 1.03 | locus YHR094C, strain hxt1, stronger effect = lower value 1 | locus YHR129C, strain ARP1, stronger effect = lower value 1.03 | locus YHR142W, strain chs7, stronger effect = lower value 1.05 | locus YHR200W, strain rpn10, stronger effect = lower value 1 | locus YIL066C, strain RNR3, stronger effect = lower value 1.02 | locus YIL073C, strain SPO22, stronger effect = lower value 1.05 | locus YIL125W, strain kgd1, stronger effect = lower value 1.01 | locus YIR030C, strain dcg1, stronger effect = lower value 1.01 | locus YJL092W, strain hpr5, stronger effect = lower value 1 | locus YJL095W, strain BCK1 (second series), stronger effect = lower value 1.01 | locus YJL095W, strain BCK1, stronger effect = lower value 1.01 and 1.05 | locus YJL115W, strain asf1, stronger effect = lower value 0.997 | locus YJL129C, strain trk1, stronger effect = lower value 1.02 | locus YJL134W, strain LCB3, stronger effect = lower value 1.01 | locus YJL154C, strain vps35, stronger effect = lower value 1.01 | locus YJL164C, strain tpk1, stronger effect = lower value 0.983 | locus YJL166W, strain qcr8, stronger effect = lower value 1.01 | locus YJL168C, strain set2, stronger effect = lower value 1.01 | locus YJL187C, strain SWE1 (second series), stronger effect = lower value 1.01 | locus YJL187C, strain SWE1, stronger effect = lower value 1 | locus YJR043C, strain POL32, stronger effect = lower value 1.02 | locus YJR066W, strain TOR1, stronger effect = lower value 0.976
